# Laboratory results from PubChem BioAssay.
# Activity calls are given as the source filed them.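 The calls were made as follows, unless noted: active = visual image review flags a hit and inhibition of aggregation exceeds 20%; inconclusive = visual hit but inhibition at or below 20%; inactive = no hit on visual image review.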
# Experiment: inhibitors of TNFa-induced NFkB p65 translocation, primary screen, imaging, HUVEC, MLSMR starter and 10KST1 sets (AID 438;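 active = inhibition above 20% together with a positive visual image hit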;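 also: compound added about 3h40 before a 20 min TNFalpha stimulation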;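 as to inhibition: signal is the nuclear over cytoplasmic p65 intensity ratio per well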)
# Conditions: HUVEC TNFa-induced p65 nuclear translocation; cell count: measured here: nuclei count (cytotoxicity indicator), at 2.08 µM; inhibition: at 2 µM, stronger effect = higher value, 0% TNFa-plus-vehicle, 100% no-TNFa wells
Compound,inhibition,cell count
CCOc1ccc2nc(SCc3ccc(C(=O)OC)o3)[nH]c2c1,15.9% (inactive),335
Cc1cc(C)nc(SCC(=O)Nc2ncc3c(n2)CCCC3=O)n1,-8.6% (inactive),188
O=C(Cn1cc2c(n1)CCCC2)NCCc1ccccc1,-3.7% (inactive),792
COc1ccc(-c2nnc(SCC(=O)Nc3sc4c(c3C#N)CCC4)n2CC2CCCO2)cc1 (stereo not given),4.6% (inactive),846
O=C1c2ccccc2S(=O)(=O)N1Cc1nnc(-c2ccccc2Br)o1,-4.9% (inactive),536
O=C(CCc1ccccc1)Nc1ccncc1,1% (inactive),412
CCCc1nnc(NC(=O)CCC(=O)N2CCN(CCOc3ccc(C)cc3)CC2)s1,-5.6% (inactive),480
O=C(/C=C1\NC2(CCCC2)Cc2ccccc21)N1CCOCC1,-1.6% (inactive),637
Cn1cnc(S(=O)(=O)NCc2cccs2)c1,10.8% (inactive),417
CCOC(=O)c1oc2cccc(OC(C)=O)c2c1C,8.1% (inactive),306
CCC(C)(C)NC(=O)CN(Cc1ccc2c(c1)OCO2)C(=O)CCC(=O)Nc1ccccn1,-20.9% (inactive),517
Cc1ccc(C(=O)NC(Cc2c[nH]c3ccccc23)C(=O)O)o1 (stereo not given),4.3% (inactive),507
Nc1cc(CN2C(=O)c3ccccc3C2=O)cc(Cl)c1O,-1.8% (inactive),451
O=S(=O)(Nc1nc2ccccc2nc1NCc1ccco1)c1cccs1,-6.2% (inactive),448
COc1ccc(S(=O)(=O)Nc2cc(C)on2)cc1OC,6.5% (inactive),455
O=C(CSc1nccn1Cc1ccccc1)Nc1nccs1,-0.7% (inactive),388
Nc1cc(=O)[nH]c(SCC(=O)Nc2ccc(Br)cc2)n1,8.2% (inactive),825
CCN(CCCNC(=O)CC1Oc2ccc(C)cc2NC1=O)Cc1ccccc1 (stereo not given),5.1% (inactive),548
O=C(OCCN(CCOC(=O)c1ccncc1)S(=O)(=O)c1cccs1)c1ccncc1,10.8% (inactive),888
CCc1c(C)c2ccc(OCC(=O)OC)cc2oc1=O,2.2% (inactive),342

Compound,inhibition,cell count
COc1ccccc1-n1c(C)nnc1SCC(=O)Nc1cccc(C(C)=O)c1,4.3% (inactive),388
O=C(CCNS(=O)(=O)c1ccc(Cl)cc1)NCc1ccccn1,-21.1% (inactive),609
O=C1CC(Cc2ccccc2)C(=O)N1CCCn1ccnc1 (stereo not given),-4.9% (inactive),429
CSc1ccccc1NC(=O)c1cnc2n(c1=O)CCS2,-9.6% (inactive),695
COc1ccc(C(=O)NCc2ccccc2OC)cc1,-0.6% (inactive),590
O=C(CSc1nnc(-c2ccc(Br)o2)n1Cc1ccccc1)c1ccccc1F,-5.8% (inactive),336
Cc1ccc(/C=c2\s/c(=C(/C#N)C(=O)N3CCCC3)n(Cc3ccco3)c2=O)s1,2.8% (inactive),627
O=C(NCc1ccccn1)c1cc(-n2cnnc2)ccc1Cl,-3.9% (inactive),365
O=C(c1ccc2c(c1)OCO2)N1CCCN(C(=O)c2ccc3c(c2)OCO3)CC1,5% (inactive),522
Cc1ccc(NC(=O)CCC(=O)O)cc1F,9.4% (inactive),381
COc1cc2c(N3CCOCC3)cc(O)c(CC(=O)Nc3ccccc3)c2cc1OC,2.5% (inactive),217
O=C(NCc1cccnc1)C1CCCN(S(=O)(=O)c2ccc(Cl)cc2)C1 (stereo not given),-48% (inactive),638
CCn1cc(C(=O)N2CCOCC2)c(=O)c2cc(S(=O)(=O)N(C)C3CCCCC3)ccc21,7.1% (inactive),518
CC(C)N(C(=O)CSc1nnc(NC(=O)C2CCC2)s1)C(C)C,-0.6% (inactive),599
Cc1ccc(CCSCC(=O)O)cn1,4.9% (inactive),174
COc1cc(OC)cc(C(=O)N2c3ccc(F)cc3CCC2C)c1 (stereo not given),-4.7% (inactive),282
O=C(CN1C(=O)c2ccccc2S1(=O)=O)NCc1ccccc1Cl,4.2% (inactive),698
CC(C)[C@H](NC(=O)OC(C)(C)C)c1nnc(SCC(=O)Nc2ccc(Br)cc2)o1,-6.7% (inactive),402
O=C(NCc1cccs1)C1CC(=O)N(C2CCCC2)C1 (stereo not given),-14.4% (inactive),376
O=C(Nc1ccc2snnc2c1)N1CCN(c2ccccc2)CC1,1.6% (inactive),454

# Experiment: reduction of polyQ htt aggregates in cells – imaging, exon1htt(103Q)mCFP cells, high-content imaging, primary screen (AID 483);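 also: compound exposure lasted 3 days before fixation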;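 as to nuclei count: percent of the per-plate median nuclei count of sample wells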
# Conditions: exon1htt(103Q)mCFP cell line, aggregate imaging, at 2 µM; inhibition of aggregation: stronger effect = higher value; nuclei count: measured here: cell count, toxicity
Compound,nuclei count [%],inhibition of aggregation
CCOc1ccc2nc(SCc3ccc(C(=O)OC)o3)[nH]c2c1,96.5,16.9% (inactive)
Cc1cc(C)nc(SCC(=O)Nc2ncc3c(n2)CCCC3=O)n1,98.6,10.1% (inactive)
O=C(Cn1cc2c(n1)CCCC2)NCCc1ccccc1,106,0.9% (inactive)
COc1ccc(-c2nnc(SCC(=O)Nc3sc4c(c3C#N)CCC4)n2CC2CCCO2)cc1 (stereo not given),103,13.5% (inactive)
O=C1c2ccccc2S(=O)(=O)N1Cc1nnc(-c2ccccc2Br)o1,106,-9.2% (inactive)
O=C(CCc1ccccc1)Nc1ccncc1,94.1,7.9% (inactive)
CCCc1nnc(NC(=O)CCC(=O)N2CCN(CCOc3ccc(C)cc3)CC2)s1,89.5,-0.2% (inactive)
O=C(/C=C1\NC2(CCCC2)Cc2ccccc21)N1CCOCC1,88.6,-19.3% (inactive)
Cn1cnc(S(=O)(=O)NCc2cccs2)c1,101,-26.8% (inactive)
CCOC(=O)c1oc2cccc(OC(C)=O)c2c1C,97.4,11.2% (inactive)
CCC(C)(C)NC(=O)CN(Cc1ccc2c(c1)OCO2)C(=O)CCC(=O)Nc1ccccn1,92.4,-0.5% (inactive)
Cc1ccc(C(=O)NC(Cc2c[nH]c3ccccc23)C(=O)O)o1 (stereo not given),110,-3.1% (inactive)
Nc1cc(CN2C(=O)c3ccccc3C2=O)cc(Cl)c1O,100,14.9% (inactive)
O=S(=O)(Nc1nc2ccccc2nc1NCc1ccco1)c1cccs1,105,-18.2% (inactive)
COc1ccc(S(=O)(=O)Nc2cc(C)on2)cc1OC,109,-7.8% (inactive)
O=C(CSc1nccn1Cc1ccccc1)Nc1nccs1,83.7,10.4% (inactive)
Nc1cc(=O)[nH]c(SCC(=O)Nc2ccc(Br)cc2)n1,108,-2.2% (inactive)
CCN(CCCNC(=O)CC1Oc2ccc(C)cc2NC1=O)Cc1ccccc1 (stereo not given),102,30.8% (inactive)
O=C(OCCN(CCOC(=O)c1ccncc1)S(=O)(=O)c1cccs1)c1ccncc1,110,-22.1% (inactive)
CCc1c(C)c2ccc(OCC(=O)OC)cc2oc1=O,78.5,9.8% (inactive)

Compound,nuclei count [%],inhibition of aggregation
COc1ccccc1-n1c(C)nnc1SCC(=O)Nc1cccc(C(C)=O)c1,104,3.5% (inactive)
O=C(CCNS(=O)(=O)c1ccc(Cl)cc1)NCc1ccccn1,78.6,5.7% (inactive)
O=C1CC(Cc2ccccc2)C(=O)N1CCCn1ccnc1 (stereo not given),100,10.8% (inactive)
CSc1ccccc1NC(=O)c1cnc2n(c1=O)CCS2,111,-2.5% (inactive)
COc1ccc(C(=O)NCc2ccccc2OC)cc1,107,-15.5% (inactive)
O=C(CSc1nnc(-c2ccc(Br)o2)n1Cc1ccccc1)c1ccccc1F,87.1,11.9% (inactive)
Cc1ccc(/C=c2\s/c(=C(/C#N)C(=O)N3CCCC3)n(Cc3ccco3)c2=O)s1,101,-17.3% (inactive)
O=C(NCc1ccccn1)c1cc(-n2cnnc2)ccc1Cl,112,-1.2% (inactive)
O=C(c1ccc2c(c1)OCO2)N1CCCN(C(=O)c2ccc3c(c2)OCO3)CC1,103,-1.1% (inactive)
Cc1ccc(NC(=O)CCC(=O)O)cc1F,97.1,-13.4% (inactive)
COc1cc2c(N3CCOCC3)cc(O)c(CC(=O)Nc3ccccc3)c2cc1OC,107,0.7% (inactive)
O=C(NCc1cccnc1)C1CCCN(S(=O)(=O)c2ccc(Cl)cc2)C1 (stereo not given),98,-4.5% (inactive)
CCn1cc(C(=O)N2CCOCC2)c(=O)c2cc(S(=O)(=O)N(C)C3CCCCC3)ccc21,84.2,3.9% (inactive)
CC(C)N(C(=O)CSc1nnc(NC(=O)C2CCC2)s1)C(C)C,86.3,-7.3% (inactive)
Cc1ccc(CCSCC(=O)O)cn1,90,1.9% (inactive)
COc1cc(OC)cc(C(=O)N2c3ccc(F)cc3CCC2C)c1 (stereo not given),83.6,19% (inactive)
O=C(CN1C(=O)c2ccccc2S1(=O)=O)NCc1ccccc1Cl,106,8.6% (inactive)
CC(C)[C@H](NC(=O)OC(C)(C)C)c1nnc(SCC(=O)Nc2ccc(Br)cc2)o1,107,6.5% (inactive)
O=C(NCc1cccs1)C1CC(=O)N(C2CCCC2)C1 (stereo not given),97.2,-18.1% (inactive)
O=C(Nc1ccc2snnc2c1)N1CCN(c2ccccc2)CC1,101,0.7% (inactive)
